The assay has as its system Madurella mycetomatis MM55. Kind of assay: percent growth relative to solvent control; higher = less inhibition, active = 20 or less. To be noted: 100 µM; 7 days.
For `COc1cc(NC(=O)Cc2nn(C)c(=O)c3ccccc23)ccc1Cl`, the percent growth is 116% (inactive).
In the case of `CCc1nc2ccc(C(=O)NCc3ccc4c(c3)OCO4)cn2c1N(C)Cc1cccs1` it was 44% (inactive); in that of `CC(=O)Oc1ccccc1C(=O)Nc1ncc([N+](=O)[O-])s1`, 104% (inactive); in that of `Cc1cc(C(=O)Nc2ccc(-c3ccccc3)cc2)no1`, 199% (inactive).
For `Clc1cccc(C(c2ccc(CN3CCNCC3)cc2)n2ccnc2)c1` (stereo not drawn), the percent growth was 115% (inactive).
For `O=C(Nc1c(O)cccc1-c1nc2c(C(=O)O)cccc2o1)c1cc(-c2ccccc2)on1` the value was 113% (inactive).
As to `Cc1cc(OCC(=O)Nc2ccc(C(C)C)cc2)n(C)c(=O)c1C#N`, the percent growth was 96% (inactive).
On to `CNC(=O)C1Cc2c([nH]c3cc(Cl)ccc23)C2(CCN(CCc3ccccc3)CC2)N1` (stereo not drawn), for which the percent growth is 70% (inactive).
In the case of `O=C(NCc1nnc2n1CCCCC2)c1ccc(-c2ccc(F)cc2)o1` it was 87.7% (inactive); in that of `CC(=O)N(CCN(C(=O)c1ccc(F)cc1)c1ccccc1)c1ccccc1`, 48.9% (inactive); in that of `Nc1ncnc2c1c(Cc1cccc3ccccc13)nn2CC1CCNCC1`, 132% (inactive).
In the case of `CNC(=O)CNc1nc(-c2ccccn2)nc2scc(-c3ccccc3)c12` it was 30.8% (inactive); in that of `CS(=O)(=O)c1ccc(C(=O)N(CC2CCCO2)c2nc3ccccc3s2)cc1[N+](=O)[O-]` (stereo not drawn), 110% (inactive).
As for `Cc1ccc(-c2cc(C(=O)Nc3cccnc3)c3cc(Br)ccc3n2)cc1`, the percent growth was 90.5% (inactive).
In the case of `O=C1Nc2ccc(Br)cc2C12NCCc1c2[nH]c2ccccc12` (stereo not drawn) it was 63.6% (inactive); in that of `COc1cc(C2=NCCN2)ccc1-c1cn(-c2cccc(C3=NCCN3)c2)nn1`, 61% (inactive).
On to `O=C(NC1=NCCS1)c1sc2cc(F)ccc2c1Cl`, for which the percent growth is 107% (inactive).
Consider `COc1ccc2nccc(NC(=O)C3CCN(CCc4ccc(Cl)cc4)CC3)c2n1`, for which the percent growth was 48.8% (inactive).
For `COC(=O)c1c(NC(=O)c2c(F)c(F)c(F)c(F)c2F)sc2c1CCCCC2` the value was 85.5% (inactive); for `CC(=O)N1CCc2cc3nc(C)cc(C)c3cc21`, 84.2% (inactive).
In the case of `CCOC(=O)c1cc(-c2csc(Nc3c(C)cc(C)cc3C)n2)on1` it was 92.2% (inactive).
In the case of `Nc1ncnc2c1c(-c1cnc3ccccc3c1)nn2CC1CCNCC1` it was 93.3% (inactive); in that of `O=C(CCC1CCCCC1)Nc1cccc(-c2nnc(-c3ccco3)o2)c1`, 96.1% (inactive); in that of `CC1COC2(CCN(c3nc(=O)c4cc(C(F)(F)F)cc([N+](=O)[O-])c4s3)CC2)O1` (stereo not drawn), 79.4% (inactive).
In the case of `CCNC(=O)C(C)Nc1nc(-c2cccnc2)nc2sc(C)c(C)c12` (stereo not drawn), the percent growth was 90.4% (inactive).
For `Cc1nn(C)cc1C(C)Nc1nncc(-c2ccc(C(F)(F)F)cc2)n1` (stereo not drawn) the value was 61.9% (inactive); for `C[C@H](C(N)=O)N1CCCC[C@@H]1c1ccc(OCc2cccc(F)c2)cc1`, 92% (inactive).
For `COc1cccn2c(C(=O)N3CCCCC3)c(C(F)(F)F)nc12` the value was 85.7% (inactive); for `Nc1nc(N)c2c3c(sc2n1)CN(Cc1ccccc1)CC3`, 88% (inactive).
For `CC1CS(=O)(=O)CCN1/N=C/c1ccc([N+](=O)[O-])o1` (stereo not drawn), the percent growth is 96.8% (inactive).
In the case of `Cc1ccc(NC(=O)c2cc(S(=O)(=O)NC(C)(C)C)ccc2C)nc1` it was 78.4% (inactive); in that of `COc1cccc(OC)c1C(=O)Nc1ccc(Cl)c(-c2nc3ccccc3s2)c1`, 78.4% (inactive).
For `C[C@H]1COc2c(N3CCN(C)CC3)c(F)cc3c(=O)c(C(=O)O)cn1c23` the value was 89.5% (inactive).
In the case of `Nc1ncc(Br)cc1-c1nc2cc(Cl)cnc2[nH]1` it was 105% (inactive).
With `O=C(NCc1ccco1)N1CCN(Cc2ccc(Cl)s2)CC1`, the percent growth is 90.6% (inactive).
For `CC(=O)NCC1CN(c2ccc(-c3ccc(CNCc4cn[nH]n4)cc3)c(F)c2)C(=O)O1` (stereo not drawn) the value was 125% (inactive).
Consider `O=C(Nc1ccc2c(c1)B(O)OC2)c1ccccc1C(F)(F)F`, for which the percent growth was 150% (inactive).
Regarding `Clc1ccc(CN2CCN(C3=NCCN3)CC2)cc1Cl`, the percent growth was 122% (inactive).

Source of the values: the supplement of paper PMC5940239.
